# Source: PubChem BioAssay AID686978 (National Center for Advancing Translational Sciences (NCATS), 2013)
# The whole screen tested about 420,000 compounds, of which about 64,000 (15%) were called active. Another 27% or so got no clear call; they are omitted. Calls come from the whole dose curve; as a rule, active = well fitted inhibition curve with a large enough effect; inconclusive = small, poorly fitted or top-dose-only effect; inactive = flat fitted curve, though single readings scatter. These entries were drawn from the full list.
# Experiment: qHTS for Inhibitors of human tyrosyl-DNA phosphodiesterase 1 (TDP1): qHTS in cells in absence of CPT; note: nearly all actives have a fitted effect of over 55% in size
# Settings: DT40 Tdp1-/- hTDP1 cells, no CPT, ATP luminescence, 48 h; activity change, negative = growth inhibition: at 46.2 µM (top of the series)
# How it was run: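 Seeded 400 DT40-hTDP1 cells/well (vehicle DMSO, no 20 nM CPT); pinned compounds; ≥48 hr at 37 °C; CellTiter-Glo luminescence as viability measure.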
# % is set by controls: 0 for no effect and ±100 for the full control effect; potency is the fitted concentration of half-maximal effect.
Compound,"activity change, negative = growth inhibition",Potency
C[C@@H]1CN([C@@H](C)CO)C(=O)c2cc(NC(=O)C3CC3)ccc2O[C@H]1CN(C)C,-12.9% (inactive),
COc1ccc(OC)c(C(=O)NC2CCCc3c2cnn3-c2cc(C)cc(C)c2)c1 (centres undefined),,16.4 µM (active)
Cc1ccc(-n2c(SCC(=O)NCCC3=CCCCC3)nc3n[nH]c(C)c3c2=N)cc1Cl,,3.26 µM (active)
CC(=O)Nc1ccc2nc(NC(=O)CS(=O)(=O)c3ccc(F)cc3)sc2c1,-14.1% (inactive),
CC(=O)Nc1ccc(NC(=O)[C@@H](NC(=O)c2cccc(C)c2)C(C)C)cc1,6.18% (inactive),
CC1CCCN(S(=O)(=O)c2ccc(C(=O)Nc3nnc(-c4ccncc4)o3)cc2)C1 (centres undefined),,10.3 µM (active)
CCOC(=O)CNC(=O)CSc1nc2cccnc2n1CC,-5.19% (inactive),
CC(C)(C)NC(=O)CSc1nnc(NC(=O)CCc2ccccc2)s1,,inactive
CN(CC(=O)NCCc1ccccc1)S(=O)(=O)c1cnc[nH]1,18.4% (inactive),
CC(C)(C)c1cc(NC(=O)NN2CCOCC2)nn1-c1c(Cl)cc(Cl)cc1Cl,,14.6 µM (active)
COc1ccc(C)c(Cn2c(-c3nonc3N)nc3ccccc32)c1,,2.31 µM (active)
N#C/C(=C(\O)C(F)(F)F)c1nnc2n1CCCCC2,-0.657% (inactive),
COc1ccc(CNC(=O)CCC(=O)Nc2nnc(C(C)C)s2)cc1,-8.65% (inactive),
CCN(CC)S(=O)(=O)c1cccc(-c2n[nH]c(=S)n2/N=C/c2ccc(C(=O)OC)cc2)c1,-12.8% (inactive),
O=C(NCCc1ccc(Cl)cc1)c1ccc2c(c1)N(Cc1ccc(F)cc1)C(=O)CS2,,29.1 µM (active)
CC(=O)CSc1nnc(CSc2ncccn2)n1C1CCCCC1,-0.234% (inactive),
Cc1ccc(C)c(NC(=O)CCC(=O)N/N=C2/CC(=O)CC(C)(C)C2)c1,-11.3% (inactive),
Cc1cc(NC(=O)COc2ccccc2C#N)no1,14.4% (inactive),
O=C(COC(=O)CSc1ccccc1)Nc1ccc(F)cc1F,-2.12% (inactive),
Cc1cccc(NS(=O)(=O)c2ccc([N+](=O)[O-])cc2)n1,-3.46% (inactive),
Cc1ccc(NC(=O)CSc2nc3c(c(=O)[nH]2)CN(Cc2ccc4c(c2)OCO4)CC3)cc1C,-27.3% (inactive),
CC(C)(C)Nc1c(N)c(=O)oc2ccccc12,-10.6% (inactive),

Compound,"activity change, negative = growth inhibition",Potency
Cc1cc(C(F)(F)F)c(C#N)c(SCC(=O)NC2CC2)n1,-5.72% (inactive),
S=C1Nc2cc(Cl)ccc2Sc2ccccc21,8.29% (inactive),
Cc1nc(C)c(-c2csc(NCCc3ccccc3)n2)s1,,13 µM (active)
CC(O)c1nc2ccccc2n1Cc1ccc([N+](=O)[O-])cc1 (centres undefined),9.29% (inactive),
CC(=C/c1ccccc1)/C=N/NC(=O)c1cc(C)oc1C,-18.6% (inactive),
CC(=O)CC[C@@H](C)O[C@@H]1OC(C)[C@H](O)CC1O (some centres undefined),-3.14% (inactive),
Clc1ccc(CSc2nnc([C@@H]3CCCN3)o2)cc1,-17% (inactive),
CC(=O)Nc1ccc(S(=O)(=O)N(CCc2ccccc2)CC(=O)N/N=C/c2ccc(C(=O)O)cc2)cc1,-16.1% (inactive),
N#CCCN(C(=O)COC(=O)c1ccc(S(=O)(=O)N2CCCCCC2)cc1)c1ccccc1,-20.9% (inactive),
Cc1cccc(N(C(=O)c2ccc(CN3CCOCC3)o2)C(C(=O)NC2CCCCC2)c2ccc(F)cc2)c1 (centres undefined),-16.1% (inactive),
CCC(=O)NNc1cc(=O)c2c(=O)n(C)c(=O)n(C)c2[nH]1,-2.61% (inactive),
COc1ccc(S(=O)(=O)NCc2cccn2Cc2cccc(C)c2)cc1,-0.409% (inactive),
CCc1nnc(NC(=O)CSc2nnc(Cc3ccccc3)n2-c2ccc(OC)cc2)s1,-0.0344% (inactive),
COc1ccc(C(=O)C2CCCN(S(=O)(=O)c3cccc(C)c3)C2)c(C)c1 (centres undefined),,18.4 µM (active)
Cc1cc(C)c2[nH]c(=O)c(C(c3nnnn3Cc3ccc4c(c3)OCO4)N3CCCC3)cc2c1 (centres undefined),,2.31 µM (active)
CCCS(=O)(=O)Nc1ccc(-c2cn3c(n2)SCC3)cc1,-17.9% (inactive),
COc1ccc(N2CCN(S(=O)(=O)c3ccc4c(c3)N(C(C)=O)CCO4)CC2)cc1,-8.63% (inactive),
CCC(=O)c1c[nH]c(C(=O)NCC2CCCO2)c1 (centres undefined),-0.0708% (inactive),
CCc1ccc(NC(=O)c2sc3nc4c(cc3c2N)CN(CC)CC4)cc1,,18.4 µM (active)
Cc1ccc(C(=O)NC(=S)NCc2cccnc2)cc1,-23.8% (inactive),
c1csc(-c2nnc(COc3ncnc4sccc34)o2)c1,-2.27% (inactive),
CN(C)c1ccc(S(=O)(=O)NCC(=O)NCC2CCCCC2)cc1[N+](=O)[O-],0.804% (inactive),

Compound,"activity change, negative = growth inhibition",Potency
COc1cc(C)c(Cl)cc1S(=O)(=O)n1ccnc1,2.35% (inactive),
NS(=O)(=O)c1ccc(CNC(=O)c2ccc(Cl)cc2[N+](=O)[O-])cc1,-20.7% (inactive),
COc1ccc(NC(=O)c2ccc(OC)cc2)cc1,-7.09% (inactive),
c1ccc(CCn2nnnc2CN2CCN(C3CCCC3)CC2)cc1,-3.23% (inactive),
O=C(c1cccs1)N(Cc1cc2ccccc2[nH]c1=O)CC1CCCO1 (centres undefined),2.95% (inactive),
CCOC(=O)C1=C(O)CSC1=Nc1cccc(Cl)c1,0.713% (inactive),
CC(C)c1ccc(NC(=O)c2cc(S(=O)(=O)N3CCc4ccccc4C3)ccc2F)cc1,-28.2% (inactive),
O=C(O)C(=Cc1ccccc1[N+](=O)[O-])c1ccccc1,-12.4% (inactive),
Cc1nnc(N/N=C/c2ccccn2)[nH]c1=O,,2.91 µM (active)
Cc1ccc(S(=O)(=O)/N=C(\N)c2ccc(F)cc2)cc1,7.02% (inactive),
O=S(=O)(Nc1ccc(OC(F)(F)F)cc1)c1cccc2nonc12,-26.6% (inactive),
CC1CCN(CC(=O)Nc2nccs2)CC1,-8.17% (inactive),
CCCN(CCC)C(=S)Nc1cc(C(=O)OC)ccc1C(=O)OC,,18.4 µM (active)
COCCNC(=O)C(c1ccc(O)cc1)N(C(=O)CCC(=O)Nc1nccs1)c1ccc(C)cc1 (centres undefined),-15.8% (inactive),
COc1ccc2[nH]c(=O)c(-c3noc(-c4ccc(F)cc4)n3)cc2c1,5.76% (inactive),
COc1ccc(CCNC(=O)c2cc3cccc4c3n2CC(C)S4)c(OC)c1OC (centres undefined),,11.6 µM (active)
O=C(NC1CCCC1)C(c1ccc(Cl)cc1)N(C(=O)c1csnn1)C1CC1 (centres undefined),-8.07% (inactive),
COc1ccccc1NC(=O)c1c(Br)cnn1C,-18.3% (inactive),
FC(F)(F)c1ccnc(Oc2ccc(C3=NCCS3)cc2)c1,-5.22% (inactive),
Nc1nc(NCC(=O)O)nc(N2CCCCCC2)c1[N+](=O)[O-],-0.0334% (inactive),
